Potency estimated from few doses data for four compounds are collected here from publication PMC11062922 (Nature Chemical Biology, 2023).

Where two headings read alike, the source gives them in different places.

Holding throughout (parameters): species or system human, MV4-11 + K-562 + COLO205 + SK-N-BE2 + OVCAR-8
One experiment relates to AURKA. Particulars: read-out: apparent Kd; compound concentrations: 100 nM and 1000 nM (sheet 'Samples'), CATDS: 4.2728158523190798E-2; n = 1.
In another experiment the test system is AURKB. The note with it: read-out: apparent Kd; compound concentrations: 100 nM and 1000 nM (sheet 'Samples'), CATDS: 4.3580096723042298E-2; n = 1.
For a further experiment, the system named is BUB1. The note with it: read-out: apparent Kd, compound concentrations: 100 nM and 1000 nM (sheet 'Samples'), n = 1.
The subject of another experiment is CSNK1D. The note with it: read-out: apparent Kd; compound concentrations: 100 nM and 1000 nM (sheet 'Samples'), CATDS: 5.89125677268394E-2; n = 1.
The next experiment concerns CSNK1E. Particulars: read-out: apparent Kd; compound concentrations: 100 nM and 1000 nM (sheet 'Samples'), CATDS: 4.0450014161249097E-2; n = 1.
The subject of the next experiment is DDR1. The note with it: read-out: apparent Kd; compound concentrations: 100 nM and 1000 nM (sheet 'Samples'), CATDS: 6.5674707070784599E-2; n = 1.
The next experiment deals with DDR2. The note with it: read-out: apparent Kd; compound concentrations: 100 nM and 1000 nM (sheet 'Samples'), CATDS: 3.7339921381228602E-2; n = 1.
In another experiment the test system is EPHB6. Particulars: read-out: apparent Kd; compound concentrations: 100 nM and 1000 nM (sheet 'Samples'), CATDS: 3.6673450698806898E-2; n = 1.
The test system of the next experiment is FLT3. The note with it: read-out: apparent Kd; compound concentrations: 100 nM and 1000 nM (sheet 'Samples'), CATDS: 0.27087793421716799; n = 1.
A further experiment has as its system FLT4. Particulars: read-out: apparent Kd; compound concentrations: 100 nM and 1000 nM (sheet 'Samples'), CATDS: 4.30316479834668E-2; n = 1.
The next experiment relates to GAK. The note with it: read-out: apparent Kd; compound concentrations: 100 nM and 1000 nM (sheet 'Samples'), CATDS: 7.8479207153445404E-2; n = 1.
A further experiment concerns LIMK2. The note with it: read-out: apparent Kd; compound concentrations: 100 nM and 1000 nM (sheet 'Samples'), CATDS: 3.6080783188173302E-2; n = 1.
In the next experiment the test system is NQO2. The note with it: read-out: apparent Kd; compound concentrations: 100 nM and 1000 nM (sheet 'Samples'), CATDS: 0.178299559019577; n = 1.
Another experiment deals with PDGFRB. Particulars: read-out: apparent Kd; compound concentrations: 100 nM and 1000 nM (sheet 'Samples'), CATDS: 5.3358090976632598E-2; n = 1.
The next experiment relates to RET. Particulars: read-out: apparent Kd; compound concentrations: 100 nM and 1000 nM (sheet 'Samples'), CATDS: 0.111645797001171; n = 1.
The next experiment concerns RIPK2. Particulars: read-out: apparent Kd; compound concentrations: 100 nM and 1000 nM (sheet 'Samples'), CATDS: 3.9651452900350902E-2; n = 1.
The next experiment relates to RIPK3. Particulars: read-out: apparent Kd; compound concentrations: 100 nM and 1000 nM (sheet 'Samples'), CATDS: 3.2567224991893698E-2; n = 1.
A further experiment relates to SIK2. Particulars: read-out: apparent Kd; compound concentrations: 100 nM and 1000 nM (sheet 'Samples'), CATDS: 4.1786415024185397E-2; n = 1.
The subject of another experiment is TGFBR1. Particulars: read-out: apparent Kd; compound concentrations: 100 nM and 1000 nM (sheet 'Samples'), CATDS: 3.3015845196466199E-2; n = 1.
The subject of another experiment is TGFBR2. Particulars: read-out: apparent Kd; compound concentrations: 100 nM and 1000 nM (sheet 'Samples'), CATDS: 3.2296969977490597E-2; n = 1.
The test system of a further experiment is TNK1. Particulars: read-out: apparent Kd; compound concentrations: 100 nM and 1000 nM (sheet 'Samples'), CATDS: 4.85220574572469E-2; n = 1.
Another experiment has as its system AXL. The note with it: read-out: apparent Kd; compound concentrations:100 nM and 1000 nM (sheet 'Samples'); n = 1.
For another experiment, the system named is EIF2AK1. The note with it: read-out: apparent Kd; compound concentrations:100 nM and 1000 nM (sheet 'Samples'); n = 1.
For the next experiment, the system named is MAPK11. Particulars: read-out: apparent Kd; compound concentrations: 100 nM and 1000 nM (sheet 'Samples'), CATDS: 0.164145076514569; n = 1.
A further experiment relates to MAPK14. The note with it: read-out: apparent Kd; compound concentrations: 100 nM and 1000 nM (sheet 'Samples'), CATDS: 0.28659928881312002; n = 1.
In the next experiment the test system is MAPKAPK2. Particulars: read-out: apparent Kd; compound concentrations: 100 nM and 1000 nM (sheet 'Samples'), CATDS: 0.18697262000238801; n = 1.
The subject of the next experiment is PIK3CD. The note with it: read-out: apparent Kd; compound concentrations: 100 nM and 1000 nM (sheet 'Samples'), CATDS: 0.38142915880681; n = 1.
The next experiment concerns BMP2K. Particulars: read-out: apparent Kd; compound concentrations:100 nM and 1000 nM (sheet 'Samples'); n = 1.
The test system of the next experiment is CDC42BPA. The note with it: read-out: apparent Kd; compound concentrations:100 nM and 1000 nM (sheet 'Samples'); n = 1.
For a further experiment, the system named is CDC42BPB. Particulars: read-out: apparent Kd; compound concentrations:100 nM and 1000 nM (sheet 'Samples'); n = 1.
The subject of the next experiment is CDC42BPG. The note with it: read-out: apparent Kd; compound concentrations:100 nM and 1000 nM (sheet 'Samples'); n = 1.
The next experiment relates to PKN1. Particulars: read-out: apparent Kd; compound concentrations:100 nM and 1000 nM (sheet 'Samples'); n = 1.
Another experiment deals with PKN2. Particulars: read-out: apparent Kd; compound concentrations:100 nM and 1000 nM (sheet 'Samples'); n = 1.
In a further experiment the test system is PRKACA. The note with it: read-out: apparent Kd; compound concentrations:100 nM and 1000 nM (sheet 'Samples'); n = 1.
A further experiment relates to PRKACB. Particulars: read-out: apparent Kd; compound concentrations:100 nM and 1000 nM (sheet 'Samples'); n = 1.
The test system of the next experiment is PRKG1. Particulars: read-out: apparent Kd; compound concentrations:100 nM and 1000 nM (sheet 'Samples'); n = 1.
A further experiment has as its system PRKX. Particulars: read-out: apparent Kd; compound concentrations:100 nM and 1000 nM (sheet 'Samples'); n = 1.
A further experiment has as its system ROCK1. The note with it: read-out: apparent Kd; compound concentrations:100 nM and 1000 nM (sheet 'Samples'); n = 1.
A further experiment has as its system ROCK2. Particulars: read-out: apparent Kd; compound concentrations:100 nM and 1000 nM (sheet 'Samples'); n = 1.
The next experiment deals with RPS6KB1. Particulars: read-out: apparent Kd; compound concentrations:100 nM and 1000 nM (sheet 'Samples'); n = 1.

Regarding `CCCCc1nn2ncccc2c1-c1ccnc(Nc2ccc(N3CCN(C)CC3)cc2)n1` [GW684941X], the potency estimated from few doses is 853 nM in the experiment with AURKA; 809 nM in the experiment with AURKB; 667 nM with BUB1 (CATDS: 4.7022132934679002E-2); 400 nM in the experiment with CSNK1D; 993 nM in the experiment on CSNK1E; 320 nM in the experiment on DDR1. For the same compound, the potency estimated from few doses with DDR2 was 1270 nM; with EPHB6, 1340 nM; in the experiment on FLT3 it was 32.5 nM; in the experiment on FLT4, 837 nM; in the experiment with GAK it was 227 nM; with LIMK2 it was 1420 nM. Also, the potency estimated from few doses is 58.6 nM in the experiment with NQO2; 496 nM in the experiment on PDGFRB; 122 nM with RET; 1050 nM in the experiment on RIPK2; 2080 nM in the experiment on RIPK3; 906 nM in the experiment on SIK2. Moreover, the potency estimated from few doses is 1970 nM in the experiment on TGFBR1, 2150 nM with TGFBR2 and 618 nM with TNK1.
For `Cc1cccc(CC(=O)N2CCc3c2ccc(-c2cn(C)c4ncnc(N)c24)c3F)n1` [GSK2656157], the potency estimated from few doses is 503 nM in the experiment with AXL and 751 nM in the experiment with EIF2AK1.
As for `Cc1cc(N2CCC(NS(=O)(=O)c3ccc(F)cc3)CC2)nc(Nc2cccc(C#N)c2)n1.O=C(O)C(F)(F)F` [GSK1653537A], the potency estimated from few doses in the experiment on BUB1 (CATDS: 0.134254488051117) is 1700 nM; in the experiment with MAPK11, 822 nM; with MAPK14 it was 232 nM; in the experiment on MAPKAPK2 it was 573 nM; with PIK3CD, 144 nM.
Regarding `Cl.Cl.NC[C@H](CC1CCCCC1)NC(=O)c1cc(Br)c(-c2ccnc3[nH]ccc23)s1.NC[C@H](CC1CCCCC1)NC(=O)c1cc(Br)c(-c2ccnc3[nH]ccc23)s1` [GSK1581427A], the potency estimated from few doses with BMP2K was 106 nM; in the experiment with CDC42BPA, 119 nM; in the experiment with CDC42BPB it was 45.2 nM; with CDC42BPG, 13.7 nM; with PKN1, 1690 nM; with PKN2 it was 2310 nM. The potency estimated from few doses is 20.9 nM in the experiment with PRKACA; 40.2 nM with PRKACB; 10.8 nM with PRKG1; 513 nM in the experiment on PRKX; 53.6 nM in the experiment on ROCK1; 51.1 nM in the experiment on ROCK2. Also, the potency estimated from few doses in the experiment on RPS6KB1 was 481 nM.
